Reference: PubChem BioAssay (EPA / NIEHS)
Activity calls are given as the source filed them. Rule for the calls: active = hit-call score of the fitted dose curve at least 0.9, where 1 is the maximum; inactive = score below 0.9.

What was measured:
Details in all cases: mRNA level, 48 h; actives raise or lower the signal
[1] = read-out: Fatty Acid-Binding Protein 1 (FABP1), FABP1 (gene 2168); assay: LTEA_HepaRG_FABP1: Life Technologies and Expression Analysis (LTEA) Assay for Fatty Acid-Binding Protein 1 (FABP1) using HepaRG (AID 2283494)
Procedure, shortened: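 Differentiated human HepaRG cells were exposed in duplicate for 48 h in serum-free induction medium to 8-point half-log concentration series topping at 100 uM in 0.5% DMSO. FABP1 mRNA measured by TaqMan qRT-PCR, normalized to ACTB/GAPDH/POLR2A; bidirectional fit versus DMSO.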

[2] = read-out: Cytochrome P450 4A22 (Homo sapiens) (UniProt Q5TCH4); assay: LTEA_HepaRG_CYP4A22: Life Technologies and Expression Analysis (LTEA) Assay for Cytochrome P450 4A22 (CYP4A22) using HepaRG (AID 2283495)
Procedure, shortened: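 Cryopreserved HepaRG cells, plated and cultured 48 h, then switched to serum-free induction medium and treated 48 h (duplicates, up to 100 uM, half-log steps, 0.5% DMSO). Expression change of CYP4A22 was fitted bidirectionally against vehicle.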

[3] = read-out: Glutathione S-Transferase (GSTA2), GSTA2 (gene 2939); assay: LTEA_HepaRG_GSTA2: Life Technologies and Expression Analysis (LTEA) Assay for Glutathione S-Transferase (GSTA2) using HepaRG (AID 2283497)
Procedure, shortened: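 Human HepaRG cells, plated 48 h, then exposed in serum-free induction medium for 48 h to eight half-log concentrations up to 100 uM in 0.5% DMSO, duplicate. GSTA2 mRNA by qRT-PCR, normalized to ACTB/GAPDH/POLR2A; bidirectional fit versus DMSO.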

[4] = read-out: Glutamate-cysteine ligase catalytic (GCLC), GCLC (gene 2729); assay: LTEA_HepaRG_GCLC: Life Technologies and Expression Analysis (LTEA) Assay for Glutamate-cysteine ligase catalytic (GCLC) using HepaRG (AID 2283498)
Procedure, shortened: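 Differentiated human HepaRG cells, plated 48 h then switched to serum-free induction medium, were exposed in duplicate for 48 h to 8 half-log concentrations topping at 100 uM in 0.5% DMSO. GCLC mRNA was quantified by qRT-PCR against ACTB, GAPDH and POLR2A.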

[5] = read-out: growth arrest and DNA damage 45 (GADD45G), GADD45G (gene 10912); assay: LTEA_HepaRG_GADD45G: Life Technologies and Expression Analysis (LTEA) Assay for growth arrest and DNA damage 45 (GADD45G) using HepaRG (AID 2283499)
Procedure, shortened: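 Human hepatic HepaRG line treated 48 h with chemicals (eight concentrations, half-log steps from 100 uM); transcript induction or repression of GADD45G scored by qRT-PCR versus DMSO vehicle.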

[6] = read-out: Glutamate-cysteine ligase regulatory (GCLM), GCLM (gene 2730); assay: LTEA_HepaRG_GCLM: Life Technologies and Expression Analysis (LTEA) Assay for Glutamate-cysteine ligase regulatory (GCLM) using HepaRG (AID 2283500)
Procedure, shortened: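 Human liver HepaRG cultures receive test chemicals for 48 hours at up to 100 uM in 0.5% DMSO. GCLM expression is measured by qRT-PCR and analysed for increases or decreases against vehicle.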

[7] = read-out: Glutathione S-transferase M3 (GSTM3), GSTM3 (gene 2947); assay: LTEA_HepaRG_GSTM3: Life Technologies and Expression Analysis (LTEA) Assay for Glutathione S-transferase M3 (GSTM3) using HepaRG (AID 2283501)
Procedure, shortened: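 Changes in GSTM3 expression, an oxidative-stress marker, were scored by bidirectional curve fitting against 0.5% DMSO vehicle. Human HepaRG cultures received chemicals for 48 h in duplicate, highest concentration 100 uM with half-log dilutions.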

[8] = read-out: Heat shock 70 kDa protein 1 (HSPA1A), gene 3303; assay: LTEA_HepaRG_HSPA1A: Life Technologies and Expression Analysis (LTEA) Assay for Heat shock 70 kDa protein 1 (HSPA1A) using HepaRG (AID 2283502)
Procedure, shortened: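 HSPA1A induction in human HepaRG liver cells is measured after 48 h of chemical treatment (100 uM maximum, 0.5% DMSO vehicle). Expression comes from qRT-PCR normalized to endogenous controls.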

[9] = read-out: Hypoxia-inducible factor 1-alpha (Homo sapiens) (UniProt Q16665); assay: LTEA_HepaRG_HIF1A: Life Technologies and Expression Analysis (LTEA) Assay for Hypoxia-inducible factor 1 (HIF1A) Trancription factor using HepaRG (AID 2283503)
Procedure, shortened: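 HepaRG, 48 h exposure, 8-pt half-log series from 100 uM, 0.5% DMSO vehicle, duplicates. Readout: HIF1A transcript by qRT-PCR (Fluidigm array), housekeeping-normalised. Bidirectional curve fit vs DMSO baseline.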

[10] = read-out: Cytochrome P450 7A1 (Homo sapiens) (UniProt P22680); assay: LTEA_HepaRG_CYP7A1: Life Technologies and Expression Analysis (LTEA) Assay for Cytochrome P450 7A1 (CYP7A1) using HepaRG (AID 2283496)
Procedure, shortened: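 Gene expression endpoint in human HepaRG liver cells treated for 48 h with test chemicals (up to 100 uM, 0.5% DMSO). Values come from bidirectional concentration-response fitting versus DMSO.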

Measured: AC50

Chain of Hypoxia-inducible factor 1-alpha (Homo sapiens) (Q16665 whole entry, looked up): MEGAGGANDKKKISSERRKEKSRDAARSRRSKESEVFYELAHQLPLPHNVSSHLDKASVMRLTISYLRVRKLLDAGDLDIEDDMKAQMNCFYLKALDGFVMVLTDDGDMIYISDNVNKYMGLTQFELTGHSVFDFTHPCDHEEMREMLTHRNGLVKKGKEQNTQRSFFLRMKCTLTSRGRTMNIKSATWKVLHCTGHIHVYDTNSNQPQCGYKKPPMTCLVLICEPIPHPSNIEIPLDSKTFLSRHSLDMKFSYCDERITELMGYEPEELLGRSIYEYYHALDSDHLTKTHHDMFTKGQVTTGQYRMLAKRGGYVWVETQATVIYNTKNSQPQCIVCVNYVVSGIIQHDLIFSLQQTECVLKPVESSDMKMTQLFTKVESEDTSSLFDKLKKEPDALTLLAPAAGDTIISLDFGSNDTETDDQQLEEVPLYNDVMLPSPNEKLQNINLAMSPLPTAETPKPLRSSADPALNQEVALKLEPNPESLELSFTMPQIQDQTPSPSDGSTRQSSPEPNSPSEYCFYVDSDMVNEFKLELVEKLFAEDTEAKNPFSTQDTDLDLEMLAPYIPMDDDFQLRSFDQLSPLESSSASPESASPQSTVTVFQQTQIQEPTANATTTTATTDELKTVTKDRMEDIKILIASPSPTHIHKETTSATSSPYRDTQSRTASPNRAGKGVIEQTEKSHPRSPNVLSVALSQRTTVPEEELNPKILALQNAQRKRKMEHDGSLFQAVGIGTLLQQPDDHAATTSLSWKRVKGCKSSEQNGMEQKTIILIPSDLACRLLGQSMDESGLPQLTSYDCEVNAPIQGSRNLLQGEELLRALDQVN

CC(C)(C)OOC(C)(C)CCC(C)(C)OOC(C)(C)C
not listed: [10]
inactive: all other assays above

O=Cc1ccco1
not listed: [10]
inactive: all other assays above

CN(C)C(=O)Nc1ccc(Cl)cc1
not listed: [10]
inactive: all other assays above

CNC(=O)Oc1cccc2c1OC(C)(C)C2
active: [1] 3.45 µM
not listed: [10]
inactive: all other assays above

CN(C)[C@@H]1C(=O)C(C(N)=O)=C(O)[C@@]2(O)C(=O)C3=C(O)c4c(O)cccc4[C@@](C)(O)[C@H]3C[C@@H]12
not listed: [9] | [10]
inactive: all other assays above

Clc1ccc(Cl)c(Cl)c1
active: [3] 84 µM | [4] 9.92 µM
not listed: [10]
inactive: all other assays above

CC(O)CCO (stereo unspecified)
inactive: all assays above

ClC1=C(Cl)[C@]2(Cl)[C@H]3[C@H]([C@@H]4C=C[C@H]3C4)[C@@]1(Cl)C2(Cl)Cl
active: [1] 6.01 µM | [2] 29.1 µM | [10] 19.4 µM | [6] 12.7 µM
inactive: all other assays above

OCCCl
inactive: all assays above

CCOc1cccc(C2(N3CCN(c4ccccc4)CC3)CCC(C)CC2)c1 (stereo unspecified)
not listed: [10]
inactive: all other assays above

[Cl-].[Cl-].[Hg+2]
active: [5] 24.1 µM
not listed: [10]
inactive: all other assays above

CCN(CC)N=O
not listed: [10]
inactive: all other assays above

CCN(CC)CCO
not listed: [10]
inactive: all other assays above

CCC12COCN1COC2
not listed: [10]
inactive: all other assays above

Nc1ccc(Cl)cc1N
inactive: [6] | [7]
active: [1] 28.2 µM | [2] 29.7 µM | [3] 27.9 µM | [4] 32.6 µM | [5] 38.8 µM | [8] 20.6 µM | [9] 19.7 µM

COC(=O)Nc1nc2ccccc2[nH]1
not listed: [10]
inactive: all other assays above

Oc1ccc2ccc3cccc4ccc1c2c34
not listed: [10]
inactive: all other assays above

CC(C)(C)OOC(=O)c1ccccc1
not listed: [10]
inactive: all other assays above

CCOC(=O)[C@]1(c2ccccc2)Oc2ccccc2[C@@H]1N
active: [1] 90.1 µM | [2] 71.6 µM | [3] 76.1 µM | [4] 82.4 µM | [5] 87.9 µM | [6] 76.9 µM | [9] 82.2 µM
inactive: [7] | [8]

Cc1cc(N=Nc2ccccc2C)ccc1N
active: [1] 5.03 µM | [2] 4.39 µM | [3] 5.01 µM | [4] 1.67 µM | [5] 4.14 µM | [6] 50 µM | [7] 1.48 µM | [8] 3.55 µM | [9] 7.09 µM

Clc1ccc(C(c2ccc(Cl)cc2)C(Cl)(Cl)Cl)cc1
active: [1] 50 µM | [2] 50 µM | [5] 16.7 µM | [8] 23.3 µM
not listed: [10]
inactive: all other assays above

CCCCCCCCOC(=O)c1ccc(C(=O)OCCCCCCCC)c(C(=O)OCCCCCCCC)c1
not listed: [10]
inactive: all other assays above

ClC1=C(Cl)C2(Cl)C3C(Cl)C=CC3C1(Cl)C2(Cl)Cl (stereo unspecified)
inactive: [3] | [4] | [5] | [7]
active: [1] 15.9 µM | [2] 13.1 µM | [6] 32.1 µM | [8] 24 µM | [9] 33.8 µM

Cc1ccc([N+](=O)[O-])cc1
active: [1] 10 µM
not listed: [10]
inactive: all other assays above

CCC[CH2][Sn]([Cl])([CH2]CCC)[CH2]CCC
active: [1] 2.31 µM | [3] 1.67 µM | [4] 50 µM | [5] 5.56 µM | [8] 2.27 µM | [9] 2.07 µM
inactive: [6] | [7]

CC(C)(OOC(C)(C)c1ccccc1)c1ccccc1
not listed: [10]
inactive: all other assays above

O=C1CCCO1
active: [3] 50 µM | [4] 9.92 µM
not listed: [10]
inactive: all other assays above

C[C@]12C=CC3=C4CCC(=O)C=C4CC[C@H]3[C@@H]1CC[C@@H]2O
active: [1] 47.7 µM | [5] 60.9 µM | [6] 79 µM
not listed: [2] | [10]
inactive: all other assays above

c1ccc(N=Nc2ccccc2)cc1
not listed: [10]
inactive: all other assays above

Cc1ccc(N)cc1
not listed: [10]
inactive: all other assays above

ClCCOCCCl
not listed: [10]
inactive: all other assays above

CCNS(=O)(=O)C(F)(F)C(F)(F)C(F)(F)C(F)(F)C(F)(F)C(F)(F)C(F)(F)C(F)(F)F
active: [1] 59.3 µM | [10] 48.2 µM | [3] 48.2 µM | [5] 36.6 µM
inactive: [4] | [6] | [7] | [9]

C[N+](C)(C)CC1CO1 (stereo unspecified)
not listed: [10]
inactive: all other assays above

CC(C)(O)c1cnn2c(-c3ccc(F)c(-c4c(F)cccc4C#N)c3)cnc2n1
active: [1] 1.57 µM | [2] 1.71 µM
not listed: [10]
inactive: all other assays above

Clc1ccccc1Cl
not listed: [10]
inactive: all other assays above

[O-][Cl+]O
not listed: [2] | [10]
inactive: all other assays above

c1ccc2c(c1)-c1cccc3cccc-2c13
active: [1] 50 µM
not listed: [2] | [10]
inactive: all other assays above

CCC(C)c1ccc(O)cc1 (stereo unspecified)
active: [4] 0.397 µM
not listed: [10]
inactive: all other assays above

COP(=S)(OC)SCN1C(=O)c2ccccc2C1=O
not listed: [1] | [10]
inactive: all other assays above

COC(=O)c1ccccc1N
not listed: [10]
inactive: all other assays above
